In article PMC7862700, “An all-to-all approach to the identification of sequence-specific readers for epigenetic DNA modifications on cytosine”:

Experiments:
Test in all cases: DAPPL (digital affinity profiling via proximity ligation, sequencing); 10 mM Tris-HCl pH 7.5, 50 mM NaCl, 1 mM DTT, 4% glycerol, room temperature, 30 min; GST-TFs on glutathione beads, 16-mer random dsDNA library, 0.1% formaldehyde crosslink after washing; high values mean tight binding
FLI1 = target: T1, FLI1 (Homo sapiens, UniProt Q01543 1-452); settings: protein: recombinant; tags: N-terminal GST; dsDNA, one strand shown
T1 sequence: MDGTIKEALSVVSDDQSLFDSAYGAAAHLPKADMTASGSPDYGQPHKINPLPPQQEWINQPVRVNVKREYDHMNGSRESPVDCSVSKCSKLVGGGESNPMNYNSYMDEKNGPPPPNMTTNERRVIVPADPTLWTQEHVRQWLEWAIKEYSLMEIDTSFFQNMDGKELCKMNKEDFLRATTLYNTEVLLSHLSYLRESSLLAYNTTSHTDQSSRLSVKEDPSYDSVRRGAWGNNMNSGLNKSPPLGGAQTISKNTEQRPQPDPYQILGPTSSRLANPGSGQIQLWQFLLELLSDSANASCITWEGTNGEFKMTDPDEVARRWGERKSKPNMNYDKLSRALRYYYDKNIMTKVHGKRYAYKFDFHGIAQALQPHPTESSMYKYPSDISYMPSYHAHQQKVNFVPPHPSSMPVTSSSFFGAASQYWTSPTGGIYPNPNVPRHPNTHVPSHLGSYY
Summary of the method: (§1)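 The binding signal reported is, for every hexamer, its read frequency for a factor over its read frequency for the tag-only sample. Reads came from pools of yeast-expressed, GST-fused human transcription factors on glutathione beads, barcoded with DNA and mixed with that sample, which were incubated with 200 nmole of a random double-stranded 16-mer DNA library in Tris/NaCl/DTT/glycerol buffer at room temperature for 30 min. After washing, the pools were crosslinked with 0.1% formaldehyde, proximity-ligated with BsaI/T4 ligase for 1 h at 37 °C, PCR-amplified and sequenced on an Illumina NextSeq500.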

ELK1 = target: T2, ELK1 (Homo sapiens, UniProt P19419 1-428); settings: protein: recombinant; tags: N-terminal GST; dsDNA, one strand shown
T2 sequence: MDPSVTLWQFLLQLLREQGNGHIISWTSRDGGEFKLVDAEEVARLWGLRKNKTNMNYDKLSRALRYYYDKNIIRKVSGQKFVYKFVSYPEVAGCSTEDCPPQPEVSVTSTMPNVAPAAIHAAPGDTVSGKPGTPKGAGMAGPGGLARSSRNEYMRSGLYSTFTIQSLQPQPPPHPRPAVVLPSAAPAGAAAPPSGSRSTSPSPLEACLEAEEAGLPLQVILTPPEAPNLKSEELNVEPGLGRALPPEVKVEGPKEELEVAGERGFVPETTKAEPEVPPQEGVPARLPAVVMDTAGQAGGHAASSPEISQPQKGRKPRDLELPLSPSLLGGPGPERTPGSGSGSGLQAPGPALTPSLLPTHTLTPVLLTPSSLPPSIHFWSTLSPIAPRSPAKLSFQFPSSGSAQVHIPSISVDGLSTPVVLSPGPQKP
Summary of the method: as §1

GABPA = target: T3, GABPA (Homo sapiens, UniProt Q06546 1-454); settings: protein: recombinant; tags: N-terminal GST; dsDNA, one strand shown
T3 sequence: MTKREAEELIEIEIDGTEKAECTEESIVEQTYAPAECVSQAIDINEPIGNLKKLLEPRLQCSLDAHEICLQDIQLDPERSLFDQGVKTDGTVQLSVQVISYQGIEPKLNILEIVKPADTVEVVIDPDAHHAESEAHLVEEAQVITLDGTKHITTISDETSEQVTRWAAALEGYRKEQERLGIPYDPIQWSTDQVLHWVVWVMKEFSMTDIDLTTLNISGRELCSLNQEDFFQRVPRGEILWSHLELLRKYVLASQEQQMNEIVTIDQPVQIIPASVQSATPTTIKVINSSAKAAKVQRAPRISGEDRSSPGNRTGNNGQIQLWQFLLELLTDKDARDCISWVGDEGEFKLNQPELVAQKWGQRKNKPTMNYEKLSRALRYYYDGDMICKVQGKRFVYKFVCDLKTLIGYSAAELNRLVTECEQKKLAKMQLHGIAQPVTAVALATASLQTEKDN
Summary of the method: as §1

ERG = target: T4, ERG (Homo sapiens, UniProt P11308 1-479); settings: protein: recombinant; tags: N-terminal GST; dsDNA, one strand shown
T4 sequence: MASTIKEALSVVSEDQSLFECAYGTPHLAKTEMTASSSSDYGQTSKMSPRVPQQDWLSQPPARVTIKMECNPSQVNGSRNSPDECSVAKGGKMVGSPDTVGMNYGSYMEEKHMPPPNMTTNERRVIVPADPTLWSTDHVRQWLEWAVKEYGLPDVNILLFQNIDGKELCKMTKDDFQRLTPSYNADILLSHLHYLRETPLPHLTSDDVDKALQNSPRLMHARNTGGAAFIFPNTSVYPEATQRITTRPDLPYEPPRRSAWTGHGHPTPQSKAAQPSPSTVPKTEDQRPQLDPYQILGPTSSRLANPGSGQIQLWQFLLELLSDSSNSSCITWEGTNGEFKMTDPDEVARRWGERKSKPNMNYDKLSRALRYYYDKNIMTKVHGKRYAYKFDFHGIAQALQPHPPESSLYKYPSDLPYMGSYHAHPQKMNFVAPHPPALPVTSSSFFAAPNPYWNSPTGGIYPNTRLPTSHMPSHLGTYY
Summary of the method: as §1

ELF1 = ELF1 (Homo sapiens, UniProt P32519 1-619); settings: protein: recombinant; tags: N-terminal GST; dsDNA, one strand shown
Chain of ELF1 (P32519 whole entry): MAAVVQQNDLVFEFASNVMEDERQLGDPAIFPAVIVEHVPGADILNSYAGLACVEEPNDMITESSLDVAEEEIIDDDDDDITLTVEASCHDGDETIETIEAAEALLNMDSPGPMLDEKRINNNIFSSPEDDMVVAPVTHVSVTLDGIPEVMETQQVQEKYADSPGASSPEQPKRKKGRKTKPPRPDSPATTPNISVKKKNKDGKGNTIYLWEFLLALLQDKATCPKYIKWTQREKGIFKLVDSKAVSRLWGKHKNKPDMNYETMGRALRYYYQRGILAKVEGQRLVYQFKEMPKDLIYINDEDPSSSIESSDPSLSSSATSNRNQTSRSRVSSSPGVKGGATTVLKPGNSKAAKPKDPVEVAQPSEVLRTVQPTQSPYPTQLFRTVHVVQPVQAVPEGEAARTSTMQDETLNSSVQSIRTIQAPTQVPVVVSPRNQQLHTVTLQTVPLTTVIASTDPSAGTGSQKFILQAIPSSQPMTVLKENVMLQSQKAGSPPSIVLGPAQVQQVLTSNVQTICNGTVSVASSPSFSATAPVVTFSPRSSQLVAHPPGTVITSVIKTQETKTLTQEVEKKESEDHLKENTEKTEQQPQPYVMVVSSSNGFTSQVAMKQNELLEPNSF
Summary of the method: as §1

EHF = target: T5, EHF (Homo sapiens, UniProt Q9NZC4 1-300); settings: protein: recombinant; tags: N-terminal GST; dsDNA, one strand shown
T5 sequence: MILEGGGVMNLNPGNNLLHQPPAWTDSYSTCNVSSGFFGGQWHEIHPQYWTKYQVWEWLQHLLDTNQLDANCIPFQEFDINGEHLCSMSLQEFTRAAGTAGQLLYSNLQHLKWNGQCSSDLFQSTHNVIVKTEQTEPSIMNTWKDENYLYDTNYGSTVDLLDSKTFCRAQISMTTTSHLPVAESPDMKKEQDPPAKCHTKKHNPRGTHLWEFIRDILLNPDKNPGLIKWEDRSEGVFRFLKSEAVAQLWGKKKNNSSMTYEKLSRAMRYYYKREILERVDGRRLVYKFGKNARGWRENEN
Summary of the method: as §1

SPI1 = SPI1 (Homo sapiens, UniProt P17947 1-270); settings: protein: recombinant; tags: N-terminal GST; dsDNA, one strand shown
Summary of the method: as §1

SPIB = SPIB (Homo sapiens, UniProt Q01892 1-262); settings: protein: recombinant; tags: N-terminal GST; dsDNA, one strand shown
Chain of SPIB (Q01892 whole entry): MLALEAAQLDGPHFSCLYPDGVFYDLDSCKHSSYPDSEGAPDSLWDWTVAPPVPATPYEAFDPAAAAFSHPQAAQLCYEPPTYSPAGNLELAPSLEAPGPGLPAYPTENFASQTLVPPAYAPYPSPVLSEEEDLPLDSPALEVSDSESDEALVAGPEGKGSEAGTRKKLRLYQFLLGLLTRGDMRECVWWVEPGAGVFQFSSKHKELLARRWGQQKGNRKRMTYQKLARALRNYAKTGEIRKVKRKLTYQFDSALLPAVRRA
Summary of the method: as §1

ELK3 = target: T6, ELK3 (Homo sapiens, UniProt P41970 1-407); settings: protein: recombinant; tags: N-terminal GST; dsDNA, one strand shown
T6 sequence: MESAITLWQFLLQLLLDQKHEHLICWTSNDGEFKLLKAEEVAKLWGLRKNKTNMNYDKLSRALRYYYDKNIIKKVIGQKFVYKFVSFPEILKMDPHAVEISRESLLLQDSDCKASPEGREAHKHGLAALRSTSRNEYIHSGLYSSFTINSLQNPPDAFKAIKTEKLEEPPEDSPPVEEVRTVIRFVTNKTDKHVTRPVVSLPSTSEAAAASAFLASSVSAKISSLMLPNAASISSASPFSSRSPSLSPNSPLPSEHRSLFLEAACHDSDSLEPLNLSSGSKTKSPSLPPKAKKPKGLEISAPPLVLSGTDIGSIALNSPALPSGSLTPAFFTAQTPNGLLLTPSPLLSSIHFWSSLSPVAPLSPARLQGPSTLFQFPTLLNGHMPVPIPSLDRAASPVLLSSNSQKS
Summary of the method: as §1

FEV = target: T7, FEV (Homo sapiens, UniProt Q99581 1-238); settings: protein: recombinant; tags: N-terminal GST; dsDNA, one strand shown
T7 sequence: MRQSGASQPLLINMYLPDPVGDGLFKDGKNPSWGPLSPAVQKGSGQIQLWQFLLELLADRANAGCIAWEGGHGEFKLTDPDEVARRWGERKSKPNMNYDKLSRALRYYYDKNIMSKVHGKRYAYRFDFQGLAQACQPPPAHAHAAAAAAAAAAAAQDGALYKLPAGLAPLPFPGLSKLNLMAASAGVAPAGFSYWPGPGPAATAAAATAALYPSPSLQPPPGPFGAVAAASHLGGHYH
Summary of the method: as §1

ETV5 = ETV5 (Homo sapiens, UniProt P41161 1-510); settings: protein: recombinant; tags: N-terminal GST; dsDNA, one strand shown
Chain of ETV5 (P41161 whole entry): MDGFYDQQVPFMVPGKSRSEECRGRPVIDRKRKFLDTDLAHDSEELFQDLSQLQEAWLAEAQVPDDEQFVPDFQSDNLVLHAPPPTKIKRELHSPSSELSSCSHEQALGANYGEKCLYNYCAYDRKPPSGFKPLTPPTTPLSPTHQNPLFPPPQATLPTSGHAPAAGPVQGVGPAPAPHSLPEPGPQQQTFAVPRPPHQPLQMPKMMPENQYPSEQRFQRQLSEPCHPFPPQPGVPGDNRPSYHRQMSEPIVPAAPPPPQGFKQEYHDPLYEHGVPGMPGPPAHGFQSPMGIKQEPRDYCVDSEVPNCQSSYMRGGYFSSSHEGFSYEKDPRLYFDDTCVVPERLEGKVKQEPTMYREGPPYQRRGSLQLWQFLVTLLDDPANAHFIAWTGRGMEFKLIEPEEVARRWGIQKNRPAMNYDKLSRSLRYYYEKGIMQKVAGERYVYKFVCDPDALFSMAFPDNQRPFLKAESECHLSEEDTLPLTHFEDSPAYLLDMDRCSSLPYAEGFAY
Summary of the method: as §1

HSF1 = HSF1 (Homo sapiens, UniProt Q00613 1-529); settings: protein: recombinant; tags: N-terminal GST; chain copies: 3; dsDNA, one strand shown
Chain of HSF1 (Q00613 whole entry): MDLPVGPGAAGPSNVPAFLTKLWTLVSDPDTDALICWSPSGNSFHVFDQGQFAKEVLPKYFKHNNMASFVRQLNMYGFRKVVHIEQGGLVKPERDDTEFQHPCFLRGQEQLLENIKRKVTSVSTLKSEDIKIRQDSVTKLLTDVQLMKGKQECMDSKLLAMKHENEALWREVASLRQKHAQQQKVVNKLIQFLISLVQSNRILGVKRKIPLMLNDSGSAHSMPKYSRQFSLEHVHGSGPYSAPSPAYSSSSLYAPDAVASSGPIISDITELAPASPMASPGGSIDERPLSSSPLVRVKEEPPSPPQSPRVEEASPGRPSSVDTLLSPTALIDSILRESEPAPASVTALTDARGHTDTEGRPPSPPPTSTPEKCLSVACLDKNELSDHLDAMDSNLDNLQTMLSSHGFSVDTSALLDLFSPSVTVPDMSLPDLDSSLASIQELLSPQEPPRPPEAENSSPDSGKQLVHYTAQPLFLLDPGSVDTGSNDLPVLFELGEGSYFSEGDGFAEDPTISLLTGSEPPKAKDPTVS
Summary of the method: as §1

SPIC = target: T8, SPIC (Homo sapiens, UniProt Q8N5J4 1-248); settings: protein: recombinant; tags: N-terminal GST; dsDNA, one strand shown
T8 sequence: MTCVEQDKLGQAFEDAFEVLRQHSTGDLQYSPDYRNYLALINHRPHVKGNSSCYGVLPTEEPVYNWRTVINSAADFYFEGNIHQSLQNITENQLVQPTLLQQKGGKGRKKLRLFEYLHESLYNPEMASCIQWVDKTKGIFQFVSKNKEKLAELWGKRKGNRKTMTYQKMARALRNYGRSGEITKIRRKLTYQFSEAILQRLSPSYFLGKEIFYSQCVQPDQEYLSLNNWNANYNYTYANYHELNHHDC
Summary of the method: as §1

ELF4 = ELF4 (Homo sapiens, UniProt Q99607 1-663); settings: protein: recombinant; tags: N-terminal GST; dsDNA, one strand shown
Chain of ELF4 (Q99607 whole entry): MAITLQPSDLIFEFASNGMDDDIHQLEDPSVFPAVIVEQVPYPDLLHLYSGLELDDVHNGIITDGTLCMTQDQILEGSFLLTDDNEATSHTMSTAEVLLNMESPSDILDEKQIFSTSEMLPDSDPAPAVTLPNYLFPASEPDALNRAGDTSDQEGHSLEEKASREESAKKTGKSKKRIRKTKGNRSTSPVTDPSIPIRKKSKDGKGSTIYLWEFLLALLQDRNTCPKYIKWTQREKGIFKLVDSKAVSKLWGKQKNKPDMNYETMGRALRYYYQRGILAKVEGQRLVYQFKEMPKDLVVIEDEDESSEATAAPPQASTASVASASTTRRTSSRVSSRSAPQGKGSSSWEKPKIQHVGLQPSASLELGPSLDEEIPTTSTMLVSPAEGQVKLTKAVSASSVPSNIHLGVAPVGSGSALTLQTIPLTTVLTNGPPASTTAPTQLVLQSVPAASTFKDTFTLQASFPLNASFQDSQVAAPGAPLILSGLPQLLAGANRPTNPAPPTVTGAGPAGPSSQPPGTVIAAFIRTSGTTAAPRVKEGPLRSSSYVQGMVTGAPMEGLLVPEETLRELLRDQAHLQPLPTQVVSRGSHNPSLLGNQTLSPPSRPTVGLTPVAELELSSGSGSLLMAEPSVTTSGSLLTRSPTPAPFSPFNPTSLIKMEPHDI
Summary of the method: as §1

ELK4 = target: T9, ELK4 (Homo sapiens, UniProt P28324-2 1-405); settings: protein: recombinant; tags: N-terminal GST; dsDNA, one strand shown
T9 sequence: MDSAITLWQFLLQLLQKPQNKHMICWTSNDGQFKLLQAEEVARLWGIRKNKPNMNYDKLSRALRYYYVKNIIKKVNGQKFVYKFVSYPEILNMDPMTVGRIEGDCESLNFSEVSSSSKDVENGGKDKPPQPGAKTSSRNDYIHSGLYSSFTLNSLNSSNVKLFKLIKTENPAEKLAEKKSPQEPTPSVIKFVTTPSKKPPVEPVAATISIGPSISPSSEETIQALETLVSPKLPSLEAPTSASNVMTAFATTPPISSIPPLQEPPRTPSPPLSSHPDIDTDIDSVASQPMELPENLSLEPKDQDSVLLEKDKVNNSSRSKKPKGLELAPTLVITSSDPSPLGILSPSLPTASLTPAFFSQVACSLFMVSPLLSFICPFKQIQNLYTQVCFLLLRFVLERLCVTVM
Summary of the method: as §1

ETV2 = target: T10, ETV2 (Homo sapiens, UniProt O00321 1-342); settings: protein: recombinant; tags: N-terminal GST; dsDNA, one strand shown
T10 sequence: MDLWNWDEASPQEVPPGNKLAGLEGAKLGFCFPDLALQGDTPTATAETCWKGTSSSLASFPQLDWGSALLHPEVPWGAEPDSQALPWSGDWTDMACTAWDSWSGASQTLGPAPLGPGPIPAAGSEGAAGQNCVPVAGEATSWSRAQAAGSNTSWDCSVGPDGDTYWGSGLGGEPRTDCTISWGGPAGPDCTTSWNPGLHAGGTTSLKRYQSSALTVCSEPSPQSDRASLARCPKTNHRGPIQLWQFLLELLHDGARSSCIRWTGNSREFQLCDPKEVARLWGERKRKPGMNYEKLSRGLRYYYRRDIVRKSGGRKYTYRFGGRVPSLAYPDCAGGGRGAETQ
Summary of the method: as §1

ELF3 = target: T11, ELF3 (Homo sapiens, UniProt P78545 1-371); settings: protein: recombinant; tags: N-terminal GST; dsDNA, one strand shown
T11 sequence: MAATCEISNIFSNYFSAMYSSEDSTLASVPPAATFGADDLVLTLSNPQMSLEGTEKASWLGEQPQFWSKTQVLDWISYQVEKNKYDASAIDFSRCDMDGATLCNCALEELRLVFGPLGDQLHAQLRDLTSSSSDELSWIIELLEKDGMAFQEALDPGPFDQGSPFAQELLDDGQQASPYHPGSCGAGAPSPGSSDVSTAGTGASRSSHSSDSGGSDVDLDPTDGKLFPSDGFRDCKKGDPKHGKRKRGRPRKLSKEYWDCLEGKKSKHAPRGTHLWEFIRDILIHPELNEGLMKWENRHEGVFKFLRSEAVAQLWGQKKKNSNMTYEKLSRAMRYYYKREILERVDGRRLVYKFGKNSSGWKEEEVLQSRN
Summary of the method: as §1

CRX = CRX (Homo sapiens, UniProt O43186 1-299); settings: protein: recombinant; tags: N-terminal GST; dsDNA, one strand shown
Chain of CRX (O43186 whole entry): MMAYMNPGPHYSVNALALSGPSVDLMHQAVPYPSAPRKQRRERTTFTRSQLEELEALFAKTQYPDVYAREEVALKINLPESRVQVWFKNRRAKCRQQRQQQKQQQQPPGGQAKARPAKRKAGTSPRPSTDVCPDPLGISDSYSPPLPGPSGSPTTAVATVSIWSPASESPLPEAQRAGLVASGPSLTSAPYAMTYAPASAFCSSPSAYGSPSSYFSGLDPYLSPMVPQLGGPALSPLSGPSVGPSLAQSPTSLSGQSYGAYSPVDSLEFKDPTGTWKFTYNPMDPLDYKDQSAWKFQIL
Summary of the method: as §1

ETV1 = ETV1 (Homo sapiens, UniProt P50549 1-477); settings: protein: recombinant; tags: N-terminal GST; dsDNA, one strand shown
Chain of ETV1 (P50549 whole entry): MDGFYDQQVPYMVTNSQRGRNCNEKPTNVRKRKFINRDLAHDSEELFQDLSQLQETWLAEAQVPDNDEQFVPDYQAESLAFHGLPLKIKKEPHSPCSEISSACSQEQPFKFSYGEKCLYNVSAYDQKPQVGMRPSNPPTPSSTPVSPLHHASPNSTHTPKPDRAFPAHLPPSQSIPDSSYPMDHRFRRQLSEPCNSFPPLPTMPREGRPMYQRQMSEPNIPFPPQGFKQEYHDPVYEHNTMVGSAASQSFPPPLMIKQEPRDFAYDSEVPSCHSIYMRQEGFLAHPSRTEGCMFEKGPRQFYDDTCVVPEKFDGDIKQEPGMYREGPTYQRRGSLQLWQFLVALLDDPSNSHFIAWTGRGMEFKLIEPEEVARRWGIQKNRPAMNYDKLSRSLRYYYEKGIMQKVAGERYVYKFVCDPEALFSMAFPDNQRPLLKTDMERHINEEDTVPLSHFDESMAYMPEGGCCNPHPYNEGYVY
Summary of the method: as §1

Question: What does the source list for AAGTAG?
Answer: binding signal (FLI1): 1.12 fold enrichment (6-mer frequency, TF over GST control); binding signal (ELK1): 1.21 fold enrichment (6-mer frequency, TF over GST control); binding signal (GABPA): 1.2 fold enrichment (6-mer frequency, TF over GST control); binding signal (ERG): 1.24 fold enrichment (6-mer frequency, TF over GST control); binding signal (ELF1): 1.15 fold enrichment (6-mer frequency, TF over GST control); binding signal (EHF): 1.23 fold enrichment (6-mer frequency, TF over GST control); binding signal (SPI1): 1.35 fold enrichment (6-mer frequency, TF over GST control); binding signal (SPIB): 1.13 fold enrichment (6-mer frequency, TF over GST control); binding signal (ELK3): 1.26 fold enrichment (6-mer frequency, TF over GST control); binding signal (FEV): 1.21 fold enrichment (6-mer frequency, TF over GST control); binding signal (ETV5): 1.25 fold enrichment (6-mer frequency, TF over GST control); binding signal (HSF1): 1.11 fold enrichment (6-mer frequency, TF over GST control); binding signal (SPIC): 1.3 fold enrichment (6-mer frequency, TF over GST control); binding signal (ELF4): 1.18 fold enrichment (6-mer frequency, TF over GST control); binding signal (ELK4): 1.06 fold enrichment (6-mer frequency, TF over GST control); binding signal (ETV2): 1.18 fold enrichment (6-mer frequency, TF over GST control); binding signal (ELF3): 1.31 fold enrichment (6-mer frequency, TF over GST control); binding signal (CRX): 1.2 fold enrichment (6-mer frequency, TF over GST control); binding signal (ETV1): 1.28 fold enrichment (6-mer frequency, TF over GST control)
